PME-1 primary: PME-1 inhibitors via competitive probe labeling, primary screen, biochemical, fluorescence polarization, FP-Rh probe, HTS | hit rate 0.53% among 320,000 | Protein phosphatase methylesterase 1 (Homo sapiens), Q9Y570 | recombinant PME-1 | inhibition, % at 5.9 µM | AID 2130, 2009;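 active means inhibition above the campaign mean of all compounds plus 3 SD, cut at about 26% in these data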;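 further: competitive labeling of PME-1 active site by serine hydrolase directed probe; inhibitors block probe labeling so polarization falls and inhibition rises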
Fam108B counter: mouse Fam108B serine hydrolase inhibitors, primary screen, counter-screen for RBBP9 inhibitor project, biochemical, fluorescence polarization; recombinant Fam108B, FP-Rh probe fluorescence polarization; inhibition, % at 9.51 µM; hit rate 0.33% among 300,000;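 active means inhibition above the screen mean inhibition plus 3 SD, computed separately per campaign, cut at about 18% in these data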;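 further: inhibitors lower polarization as less probe binds the enzyme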
GSTO1 inh: inhibitors of recombinant GSTO1, primary screen, counter-screen for RBBP9 inhibitor project, biochemical, fluorescence polarization; hit rate 1.1% among 300,000; inhibition, % at 5.96 µM; activity-based probe fluorescence polarization;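 active means inhibition above the campaign mean inhibition plus 3 SD, cut at about 35% in these data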
Target sequence (P78417 whole entry, looked up): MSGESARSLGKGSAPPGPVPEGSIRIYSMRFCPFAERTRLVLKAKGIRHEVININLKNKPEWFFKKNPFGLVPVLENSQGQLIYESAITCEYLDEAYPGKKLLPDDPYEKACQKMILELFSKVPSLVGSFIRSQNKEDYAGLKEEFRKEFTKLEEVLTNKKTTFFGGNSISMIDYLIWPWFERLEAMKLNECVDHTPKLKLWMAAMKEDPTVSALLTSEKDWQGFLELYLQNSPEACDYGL
LYPLA2 counter: LYPLA2 inhibitors, primary screen, counter-screen for PME1 inhibitor project, biochemical, fluorescence polarization, FP-Rh probe ABPP | Acyl-protein thioesterase 2 (Homo sapiens), O95372 | recombinant LYPLA2 | inhibition, % at 5.9 µM | hit rate 0.38% among 320,000;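 active means inhibition above the screen-wide mean plus 3 SD, limit set per campaign, cut at about 26% in these data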
Target sequence (O95372 whole entry, looked up): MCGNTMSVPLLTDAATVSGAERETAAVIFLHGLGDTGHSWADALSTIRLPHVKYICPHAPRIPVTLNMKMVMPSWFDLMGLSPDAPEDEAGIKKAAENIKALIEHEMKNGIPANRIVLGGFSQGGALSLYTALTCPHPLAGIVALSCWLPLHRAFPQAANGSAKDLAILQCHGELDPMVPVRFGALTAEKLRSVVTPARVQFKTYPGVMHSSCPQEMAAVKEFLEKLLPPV
PREPL inhibitor: PREPL enzyme inhibitors, primary screen, biochemical, fluorescence polarization; recombinant PREPL, fluorescence polarization activity-based probe; inhibition, % at 5.96 µM; hit rate 0.68% among 320,000; in the data active means inhibition above about 43%
LYPLA1 inh: LYPLA1 inhibitors, primary screen, counter-screen for PME1 inhibitor project, biochemical, fluorescence polarization, FP-Rh probe ABPP | Acyl-protein thioesterase 1 (Homo sapiens), O75608 | inhibition, % at 5.9 µM | recombinant LYPLA1 | AID 2174, 2009 | hit rate 0.16% among 320,000;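 active means inhibition above the mean of all tested compounds plus 3 SD, set per campaign, cut at about 14% in these data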;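 further: inhibitors block serine hydrolase probe labeling of LYPLA1 so polarization falls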
A number is an active result; . = inactive; / = no result given. Compounds with a hit are over-represented: about 1.9% of the library has one in this group of screens.

SMILES | PME-1 primary | Fam108B counter | GSTO1 inh | LYPLA2 counter | PREPL inhibitor | LYPLA1 inh
Clc1ccc(-c2nnc(N3CCOCC3)o2)cc1 | . | . | . | . | . | .
Cc1ccc(CNC(=O)/C(C#N)=C\c2ccc(N(C)C)cc2)cc1 | 27 | . | . | . | . | .
Cc1nc(Cl)c(C(=O)NCc2ccccc2)c(C)c1Cl | . | . | . | . | . | .
O=C(CN1C(=O)NC2(CCCC2)C1=O)Nc1cc(Cl)ccc1Oc1ccccc1 | . | / | / | . | . | .
O=C(O)c1ccc(S(=O)(=O)Nc2ccc(O)c(Sc3nc4ccccc4s3)c2)cc1 | . | . | 55 | . | . | .
CCOc1cc2c3c(c1)C(C)=CC(C)(C)N3C(=O)C2=O | . | . | . | . | . | .
COc1ccc(NC(=O)c2cccc(S(=O)(=O)N3CCN(C)CC3)c2)c(OC)c1 | . | . | . | . | . | .
C(=N\Nc1nc2ccccc2[nH]1)/c1ccccc1 | . | . | . | . | . | .
Cc1noc(NS(=O)(=O)c2ccc(NS(=O)(=O)c3ccc(Cl)cc3)cc2)c1C | / | / | / | / | . | /
N#Cc1c(NC(=O)c2ccccc2Cl)n(Cc2ccccc2)c2nc3ccccc3nc12 | . | . | 47 | . | . | .
CC(C)n1c(SCC(=O)Nc2nncs2)nnc1-c1ccco1 | . | . | . | . | . | .
O=C(NCc1ccccc1)C1CCN(S(=O)(=O)c2ccc(Cl)cc2)CC1 | 44 | . | . | . | . | .
Nc1ccc(N2CCN(CCCCN3C(=O)C4CCCN4C3=O)CC2)cc1 (stereo not given) | . | . | . | 29 | . | .
CCNCc1cc([N+](=O)[O-])ccc1OCC | . | . | . | . | . | .
O=C(NNC(=O)c1cc2cc(Br)ccc2oc1=O)c1ccc(O)cc1O | 34 | . | . | . | . | .
Cc1occc1-c1nnc(SCC(=O)c2ccc(F)cc2)o1 | . | . | 36 | . | . | .
O=C(COC(=O)c1ccc([N+](=O)[O-])o1)NC1CCCc2ccccc21 (stereo not given) | / | / | / | / | . | /
O=C(CCl)N(C/C=C/c1ccccc1)c1ccc2c(c1)OCCO2 | . | . | 93 | . | . | .
Cc1ccccc1OCC(=O)Nc1ccc(N2CCN(S(C)(=O)=O)CC2)cc1 | . | . | . | . | . | .
[O-][n+]1cccc2c(Br)cc(Br)c(O)c21 | . | . | 46 | . | . | .
C[n+]1cccc(C2C(C#N)=C(N)Oc3c2ccc2ccccc32)c1 (stereo not given) | . | . | 37 | . | . | .
Cc1ccc(-n2ncc3c2CC(C)(C)CC3NC(=O)c2ccccn2)cc1 (stereo not given) | . | . | . | . | . | .
N#Cc1c(N)nc2c3c(sc(=N)c2c1N)NC(=O)CC3c1c(F)cccc1Cl (stereo not given) | 63 | . | 35 | . | . | .
COc1cc(/C=C2\C(=N)N3N=C(S(=O)(=O)CC(C)C)SC3=NC2=O)ccc1OC(=O)c1ccco1 | . | . | . | . | 49 | .
Cc1nc(SCC(=O)NCCN2C(=O)CSC2=O)nc(C)c1C | / | / | / | / | . | /
SMILES | PME-1 primary | Fam108B counter | GSTO1 inh | LYPLA2 counter | PREPL inhibitor | LYPLA1 inh
Cc1ccc(Nc2cc(C)nc3ccccc23)c(C)c1 | . | . | . | . | . | .
CC(=O)c1ccc(N2CCN(C(C)C(=O)Nc3ccc4c(c3)OCCO4)CC2)cc1 (stereo not given) | / | / | / | / | . | /
O=C(CN1C(=O)NC2(CCc3ccccc32)C1=O)NCCc1ccccc1 (stereo not given) | . | / | / | . | . | .
Nc1ccc2c(c1)-c1ccccc1S(=O)(=O)N2 | . | . | 37 | . | . | .
O=C1CC(N2CCN(S(=O)(=O)c3ccccc3F)CC2)C(=O)N1c1ccc(F)cc1F (stereo not given) | / | / | / | / | . | /
O=c1cc(C(F)(F)F)nc(-n2[nH]c3c(c2=O)CCCC3)[nH]1 | . | . | 40 | . | . | .
CC(C)c1onc(C(=O)NCc2ccccc2)c1[N+](=O)[O-] | . | . | 37 | . | . | .
COc1cc2c(cc1OC)CN(CC(=O)Nc1ccc(Cl)c(S(=O)(=O)N(C)C)c1)CC2 | 40 | . | . | . | . | .
O=C(OC[C@H]1O[C@@H](OC(=O)c2cc(O)c(O)c(OC(=O)c3cc(O)c(O)c(O)c3)c2)[C@H](OC(=O)c2cc(O)c(O)c(OC(=O)c3cc(O)c(O)c(O)c3)c2)[C@@H](OC(=O)c2cc(O)c(O)c(OC(=O)c3cc(O)c(O)c(O)c3)c2)[C@@H]1OC(=O)c1cc(O)c(O)c(OC(=O)c2cc(O)c(O)c(O)c2)c1)c1cc(O)c(O)c(OC(=O)c2cc(O)c(O)c(O)c2)c1 | 26 | 65 | . | . | 104 | .
C=CC[C@H](CC(=O)NCCO)C(=O)N[C@H](COC(=O)[C@H](CC=C)CC(=O)OC(C)(C)C)Cc1c[nH]c2ccccc12 | / | / | / | / | . | /
COc1ccc(CCn2c(NCc3ccco3)nc3c2c(=O)[nH]c(=O)n3C)cc1 | . | . | . | . | . | .
CCn1cc(/C=C(\NC(=O)c2ccccc2F)C(=O)N2CCCC2)c2ccccc21 | . | . | . | . | . | .
CCSc1nnc(NC(=O)CCN2C(=O)C3CCCCC3C2=O)s1 (stereo not given) | . | / | / | . | . | .
O=C(Nc1ccc2nc(-c3ccco3)c(-c3ccco3)nc2c1)N1CCCCCC1 | . | 40 | 60 | . | 75 | .
CCCc1ccc2oc(C(=O)N(Cc3nccn3C)C(C)C)c(C)c2c1 | . | . | . | . | . | .
O=C(CCl)Nc1cccc(S(=O)(=O)N2CCCCCC2)c1 | . | . | 91 | . | . | .
Cc1ccc(Oc2ccc(OCC(=O)NC(CC(C)C)C(=O)O)cc2)cc1 (stereo not given) | . | . | 38 | . | . | .
Cc1cccc(OCCC(=O)NNC(=O)c2ccoc2C)c1 | . | / | / | . | . | .
CCOC(=O)C1=C(C)Nc2ccccc2N/C1=N\S(=O)(=O)c1cccc(Cl)c1 | 26 | / | / | . | . | .
CCOc1ccc(NC(=O)Nc2ccc3c(c2)N(C)C(=O)CS3)cc1 | 33 | . | . | . | . | .
CCCn1c(SCC(=O)Nc2ccccc2Oc2ccccc2)n[nH]c1=O | . | . | . | . | . | .
COc1ccc(C(=O)Nc2cccc([N+](=O)[O-])c2)cc1Br | . | . | . | . | . | .
Cc1sc2ncnc(SCC(=O)N3CCCC(C(F)(F)F)C3)c2c1C (stereo not given) | . | . | . | . | . | .
COc1ccc(-c2[nH]c(-c3ccccc3)nc2SCC(=O)NCc2ccco2)cc1OC | . | . | . | . | . | .
O=C(OC1CCOC1=O)C1CCN(S(=O)(=O)c2ccccc2)CC1 (stereo not given) | . | / | / | . | . | .
